Laboratory results reported in PubChem BioAssay (EPA / NIEHS).
Values joined by “and” are separate entries in the source; they are usually repeats but may differ in a detail not shown here. Equal entries are not always repeated. Records with an inconclusive call do not appear. The source holds several records for some structures; these can differ, active in one and inactive in another. Active and inactive are the calls of the source. Rule for the calls, unless noted: active = hit-call score of the fitted dose curve at least 0.9, where 1 is the maximum; inconclusive = response in the unintended direction; inactive = score below 0.9.

Key:
[1] = target: Estrogen receptor beta (Homo sapiens) (UniProt Q92731); experiment: ATG_hERb_XSP2: Attagene TRANS-FACTORIAL Multi-Species (XSP2) HepG2 Assay for human Estrogen Receptor (ERb) (AID 2283813);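 note: actives raise reporter mRNA above DMSO so AC50 reflects agonist induction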
Estrogen receptor beta (Homo sapiens), sequence (Q92731 whole entry, looked up, the tested form may be a part): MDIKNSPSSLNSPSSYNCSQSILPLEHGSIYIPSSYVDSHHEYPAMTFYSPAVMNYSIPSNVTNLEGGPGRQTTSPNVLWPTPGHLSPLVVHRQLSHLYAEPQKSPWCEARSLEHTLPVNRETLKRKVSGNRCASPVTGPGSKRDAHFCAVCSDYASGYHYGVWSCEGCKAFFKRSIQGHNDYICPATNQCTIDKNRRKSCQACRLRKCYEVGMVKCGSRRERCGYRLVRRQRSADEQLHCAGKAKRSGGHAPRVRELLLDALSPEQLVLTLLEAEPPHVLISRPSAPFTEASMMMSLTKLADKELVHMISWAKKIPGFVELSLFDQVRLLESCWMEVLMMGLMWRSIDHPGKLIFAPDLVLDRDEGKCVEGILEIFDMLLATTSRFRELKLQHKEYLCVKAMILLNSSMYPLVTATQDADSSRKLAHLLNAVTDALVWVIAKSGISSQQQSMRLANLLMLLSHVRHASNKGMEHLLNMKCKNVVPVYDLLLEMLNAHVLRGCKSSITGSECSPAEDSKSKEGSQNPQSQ
In short: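 Transient TRANS reporter system in HepG2: after 24 h of chemical, RNA is reverse-transcribed, reporter cDNA amplified, FAM-labelled and sized by capillary electrophoresis. Induction of the human ERb-Gal4 reporter is measured relative to DMSO.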

[2] = target: GAL4 Transcription Factor (Internal Marker), GAL4 (gene 855828) (UniProt P04386); experiment: ATG_GAL4_XSP2: Attagene TRANS-FACTORIAL Multi-Species (XSP2) HepG2 Assay for GAL4 Transcription Factor (Internal Marker) (AID 2283814);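 note: GAL4 reporter mRNA background control in MRTU transfected cells not a receptor target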
GAL4 Transcription Factor (Internal Marker), GAL4 (gene 855828), sequence (P04386 whole entry, looked up, the tested form may be a part): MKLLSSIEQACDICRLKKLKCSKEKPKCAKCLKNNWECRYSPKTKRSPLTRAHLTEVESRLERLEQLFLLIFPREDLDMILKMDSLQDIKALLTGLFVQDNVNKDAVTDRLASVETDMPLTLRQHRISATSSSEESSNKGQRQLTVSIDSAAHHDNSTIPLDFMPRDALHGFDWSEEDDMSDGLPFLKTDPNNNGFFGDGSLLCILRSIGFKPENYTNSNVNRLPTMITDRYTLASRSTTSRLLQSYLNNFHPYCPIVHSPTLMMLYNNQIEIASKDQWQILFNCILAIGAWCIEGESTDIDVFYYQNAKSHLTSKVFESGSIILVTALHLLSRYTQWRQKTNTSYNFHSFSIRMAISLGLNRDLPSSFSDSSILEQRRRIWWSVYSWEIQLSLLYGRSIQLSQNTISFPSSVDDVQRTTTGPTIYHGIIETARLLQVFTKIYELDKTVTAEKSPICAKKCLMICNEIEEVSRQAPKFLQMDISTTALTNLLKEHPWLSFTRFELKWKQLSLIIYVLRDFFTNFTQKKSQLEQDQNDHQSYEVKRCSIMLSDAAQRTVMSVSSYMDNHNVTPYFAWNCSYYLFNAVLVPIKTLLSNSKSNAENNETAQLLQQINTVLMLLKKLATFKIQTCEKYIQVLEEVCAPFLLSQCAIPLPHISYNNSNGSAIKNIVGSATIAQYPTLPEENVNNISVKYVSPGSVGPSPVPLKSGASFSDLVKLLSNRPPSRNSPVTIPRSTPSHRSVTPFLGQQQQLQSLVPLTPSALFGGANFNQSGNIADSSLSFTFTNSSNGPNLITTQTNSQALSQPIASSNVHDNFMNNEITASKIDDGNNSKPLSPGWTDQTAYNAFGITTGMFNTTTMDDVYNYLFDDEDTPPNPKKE
In short: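 Background-control readout: gain-of-signal fitted against DMSO. After 24 h exposure of transfected HepG2 (MRTU, GAL4-UAS reporters; 3 nM 6-alpha-fluorotestosterone, 1.5 nM norgestrel present), transcripts quantified by RT-PCR and capillary electrophoresis fluorescence.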

[3] = target: zebrafish Estrogen Receptor (ER1), esr1 (gene 259252) (UniProt P57717); experiment: ATG_zfER1_XSP2: Attagene TRANS-FACTORIAL Multi-Species (XSP2) HepG2 Assay for zebrafish Estrogen Receptor (ER1) (AID 2283816)
zebrafish Estrogen Receptor (ER1), esr1 (gene 259252), sequence (P57717 whole entry, looked up, the tested form may be a part): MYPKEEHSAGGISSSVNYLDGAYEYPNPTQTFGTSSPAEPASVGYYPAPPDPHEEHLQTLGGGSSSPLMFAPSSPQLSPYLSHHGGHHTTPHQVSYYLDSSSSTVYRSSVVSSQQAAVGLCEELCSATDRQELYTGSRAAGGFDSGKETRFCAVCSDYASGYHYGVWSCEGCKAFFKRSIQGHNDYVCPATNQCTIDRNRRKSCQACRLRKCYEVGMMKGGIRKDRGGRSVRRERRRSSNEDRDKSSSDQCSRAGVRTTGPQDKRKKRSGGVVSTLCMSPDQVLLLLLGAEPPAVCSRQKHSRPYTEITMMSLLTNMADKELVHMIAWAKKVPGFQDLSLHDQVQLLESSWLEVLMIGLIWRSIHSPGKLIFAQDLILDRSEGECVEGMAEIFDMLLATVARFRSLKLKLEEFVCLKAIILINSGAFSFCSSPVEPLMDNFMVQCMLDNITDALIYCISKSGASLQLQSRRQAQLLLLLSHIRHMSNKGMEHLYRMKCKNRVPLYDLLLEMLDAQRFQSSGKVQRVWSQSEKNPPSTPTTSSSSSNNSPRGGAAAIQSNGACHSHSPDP
In short: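 After 24 h compound exposure, RNA from transfected HepG2 cells was reverse-transcribed and reporter transcripts resolved by capillary electrophoresis. The TRANS format reads exogenous zebrafish ER1-Gal4 chimera activity on GAL4-UAS elements; gain of signal against DMSO.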

[4] = target: chicken Estrogen Receptor (ERa), ESR1 (gene 396099) (UniProt P06212); experiment: ATG_chERa_XSP2: Attagene TRANS-FACTORIAL Multi-Species (XSP2) HepG2 Assay for chicken Estrogen Receptor (ERa) (AID 2283817);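 note: actives raise reporter signal above DMSO so AC50 reflects ER activation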
chicken Estrogen Receptor (ERa), ESR1 (gene 396099), sequence (P06212 whole entry, looked up, the tested form may be a part): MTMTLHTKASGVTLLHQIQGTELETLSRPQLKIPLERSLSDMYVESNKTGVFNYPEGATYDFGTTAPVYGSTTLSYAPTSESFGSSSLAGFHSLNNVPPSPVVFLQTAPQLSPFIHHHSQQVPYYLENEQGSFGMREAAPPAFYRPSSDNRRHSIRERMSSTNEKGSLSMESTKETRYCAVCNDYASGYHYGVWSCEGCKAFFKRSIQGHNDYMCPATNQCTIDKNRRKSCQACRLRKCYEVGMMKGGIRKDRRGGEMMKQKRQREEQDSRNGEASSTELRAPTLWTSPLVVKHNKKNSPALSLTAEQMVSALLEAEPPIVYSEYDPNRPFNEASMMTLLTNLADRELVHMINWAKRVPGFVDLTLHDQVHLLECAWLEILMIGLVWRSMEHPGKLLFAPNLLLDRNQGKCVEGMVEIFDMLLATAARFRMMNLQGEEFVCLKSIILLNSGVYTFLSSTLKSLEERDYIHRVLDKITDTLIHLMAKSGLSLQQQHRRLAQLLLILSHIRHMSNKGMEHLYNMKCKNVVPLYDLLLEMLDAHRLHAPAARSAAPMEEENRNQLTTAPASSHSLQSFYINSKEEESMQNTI
In short: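 Readout: fluorescent reporter-transcript fragments resolved by capillary electrophoresis after RT-PCR and HpaI cut. Chicken ERa-Gal4 fusion in transiently transfected HepG2, dosed for 24 h; activity taken as increase over DMSO baseline.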

[5] = test system: zebrafish Estrogen Receptor (ER2a), gene 317734; experiment: ATG_zfER2a_XSP2: Attagene TRANS-FACTORIAL Multi-Species (XSP2) HepG2 Assay for zebrafish Estrogen Receptor (ER2a) (AID 2283818);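 note: hits raise reporter mRNA so AC50 reflects activation of zebrafish ER2a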
In short: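 Multiplexed trans-reporter readout: RT-PCR then capillary electrophoresis of reporter transcripts after 24 h compound treatment. Human HepG2 carries transfected zebrafish ER2a-Gal4 chimera; 3 nM 6-alpha-fluorotestosterone plus 1.5 nM norgestrel present. Induction scored against DMSO.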

[6] = test system: zebrafish Estrogen Receptor (ER2b), gene 317733; experiment: ATG_zfER2b_XSP2: Attagene TRANS-FACTORIAL Multi-Species (XSP2) HepG2 Assay for zebrafish Estrogen Receptor (ER2b) (AID 2283823);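 note: fitted upward as reporter gain over DMSO so potency reflects activation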
In short: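 HepG2 human liver cells transiently transfected with multiplexed GAL4-UAS reporter units expressing chimeric NR-Gal4 proteins; compounds dosed for 24 h. Reporter mRNA quantified by RT-PCR, 6-FAM labelling and capillary electrophoresis; gain-of-signal fitted against DMSO baseline.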

[7] = ATG_M_32_XSP2: Attagene TRANS-FACTORIAL Multi-Species (XSP2) HepG2 Assay for M19 Transcription Factor (Internal Marker) (AID 2283826)
In short: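 Read-out: reporter mRNA quantified by RT-PCR, FAM labeling, HpaI digestion and capillary electrophoresis, 24 h after dosing transfected HepG2 cells. Medium carried 3 nM 6-alpha-fluorotestosterone plus 1.5 nM norgestrel; gain of signal fitted against DMSO.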

[8] = test system: frog Estrogen Receptor (ER2), gene 100174814; experiment: ATG_frER2_XSP2: Attagene TRANS-FACTORIAL Multi-Species (XSP2) HepG2 Assay for frog Estrogen Receptor (ER2) (AID 2283828)
In short: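 Cells were transfected with reporter constructs under GAL4-UAS control, dosed with chemicals for 24 h, then lysed for RNA; the frog ER2-driven reporter mRNA was quantified by capillary electrophoresis of labeled PCR fragments, with activity fitted upward from DMSO.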

[9] = target: mouse Peroxisome Proliferator-activated Receptor gamma (PPARg), Pparg (gene 19016) (UniProt P37238); experiment: ATG_mPPARg_XSP2: Attagene TRANS-FACTORIAL Multi-Species (XSP2) HepG2 Assay for mouse Peroxisome Proliferator-activated Receptor gamma (PPARg) (AID 2283830);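 note: hits are gains in reporter mRNA above DMSO so AC50 marks activation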
mouse Peroxisome Proliferator-activated Receptor gamma (PPARg), Pparg (gene 19016), sequence (P37238 whole entry, looked up, the tested form may be a part): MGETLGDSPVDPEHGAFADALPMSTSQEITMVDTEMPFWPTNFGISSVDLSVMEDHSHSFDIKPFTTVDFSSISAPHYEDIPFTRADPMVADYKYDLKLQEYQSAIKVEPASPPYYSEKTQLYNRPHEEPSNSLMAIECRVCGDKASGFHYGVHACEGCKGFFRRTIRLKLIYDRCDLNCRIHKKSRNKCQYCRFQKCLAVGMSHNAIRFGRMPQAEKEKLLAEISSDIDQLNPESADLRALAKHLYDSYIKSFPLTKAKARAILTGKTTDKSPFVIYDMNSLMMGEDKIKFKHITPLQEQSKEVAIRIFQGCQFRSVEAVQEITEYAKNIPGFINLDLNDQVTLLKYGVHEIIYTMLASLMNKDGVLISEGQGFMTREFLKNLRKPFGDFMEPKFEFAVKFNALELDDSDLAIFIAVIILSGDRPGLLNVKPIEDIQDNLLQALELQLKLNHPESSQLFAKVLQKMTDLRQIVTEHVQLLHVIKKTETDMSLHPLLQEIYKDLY
In short: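 Multiplexed TRANS reporter readout: after 24 h chemical exposure of transfected HepG2 cells (with 3 nM 6-alpha-fluorotestosterone, 1.5 nM norgestrel present), RNA reverse-transcribed, amplified, 6-FAM-labelled and resolved by capillary electrophoresis; mouse PPARg-Gal4 induction scored against DMSO.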

[10] = target: Nuclear receptor subfamily 1 group I member 2 (Mus musculus) (UniProt O54915); experiment: ATG_mPXR_XSP2: Attagene TRANS-FACTORIAL Multi-Species (XSP1) HepG2 Assay for mouse Pregnane X Receptor (PXR) (AID 2283831)
Nuclear receptor subfamily 1 group I member 2 (Mus musculus), sequence (O54915 whole entry, looked up, the tested form may be a part): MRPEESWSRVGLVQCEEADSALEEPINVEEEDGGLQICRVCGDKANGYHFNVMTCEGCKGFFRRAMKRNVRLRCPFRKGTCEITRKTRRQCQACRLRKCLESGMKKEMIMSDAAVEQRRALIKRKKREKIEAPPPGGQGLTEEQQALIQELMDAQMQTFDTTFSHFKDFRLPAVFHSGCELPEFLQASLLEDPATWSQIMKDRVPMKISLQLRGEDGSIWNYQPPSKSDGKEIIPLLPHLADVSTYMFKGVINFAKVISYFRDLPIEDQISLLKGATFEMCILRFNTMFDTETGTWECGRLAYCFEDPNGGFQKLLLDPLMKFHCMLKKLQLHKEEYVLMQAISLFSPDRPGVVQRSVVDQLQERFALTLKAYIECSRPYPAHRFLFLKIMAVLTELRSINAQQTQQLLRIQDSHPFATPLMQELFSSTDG
In short: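 Reporter transcripts measured after 24 h dosing by RT-PCR with 6-FAM labelling, HpaI digestion and capillary electrophoresis. Transiently transfected HepG2 with NR-Gal4 chimeras; increase over DMSO baseline scored.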

[11] = target: zebrafish Thyroid Hormone Receptor alpha (TRa), thraa (gene 30670) (UniProt Q98867); experiment: ATG_zfTRa_XSP2: Attagene TRANS-FACTORIAL Multi-Species (XSP1) HepG2 Assay for zebrafish Thyroid Hormone Receptor alpha (TRa) (AID 2283832);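 note: actives raise zebrafish TRa-Gal4 reporter transcript above DMSO baseline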
zebrafish Thyroid Hormone Receptor alpha (TRa), thraa (gene 30670), sequence (Q98867 whole entry, looked up, the tested form may be a part): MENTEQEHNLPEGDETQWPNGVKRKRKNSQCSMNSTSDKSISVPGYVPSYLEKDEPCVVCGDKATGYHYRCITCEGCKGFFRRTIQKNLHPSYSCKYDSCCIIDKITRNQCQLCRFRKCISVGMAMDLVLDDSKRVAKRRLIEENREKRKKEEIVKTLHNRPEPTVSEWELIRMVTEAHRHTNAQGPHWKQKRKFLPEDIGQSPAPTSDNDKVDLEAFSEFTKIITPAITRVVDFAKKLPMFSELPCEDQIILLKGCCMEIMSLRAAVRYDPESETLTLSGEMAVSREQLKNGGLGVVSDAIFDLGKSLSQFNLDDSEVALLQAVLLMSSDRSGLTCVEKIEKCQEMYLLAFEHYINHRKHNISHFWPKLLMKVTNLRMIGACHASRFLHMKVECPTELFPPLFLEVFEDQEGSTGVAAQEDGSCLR
In short: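 Chimeric zebrafish TRa-Gal4 activity read in transfected human HepG2 as GAL4-UAS reporter transcripts, 24 h post-dose, via RT-PCR with labeled primer extension and capillary electrophoresis. Medium also carries 3 nM 6-alpha-fluorotestosterone and 1.5 nM norgestrel; DMSO baseline.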

[12] = test system: zebrafish Peroxisome Proliferator-activated Receptor gamma (PPARg), gene 557037; experiment: ATG_zfPPARg_XSP2: Attagene TRANS-FACTORIAL Multi-Species (XSP2) HepG2 Assay for zebrafish Peroxisome Proliferator-activated Receptor gamma (PPARg) (AID 2283833);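 note: actives increase reporter signal over DMSO so AC50 reflects activation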
In short: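 After 24 h chemical exposure, RNA from transiently transfected HepG2 (chimeric NR-Gal4 TRANS reporters) was reverse-transcribed, PCR-amplified, 6-FAM-labelled, HpaI-cut and sized by capillary electrophoresis. Induction was scored in the positive direction relative to DMSO.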

[13] = test system: turtle Thyroid Hormone Receptor, alpha (TRa), gene 101949057; experiment: ATG_trTRa_XSP2: Attagene TRANS-FACTORIAL Multi-Species (XSP1) HepG2 Assay for turtle Thyroid Hormone Receptor, alpha (TRa) (AID 2283834);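 note: hits raise reporter mRNA over the DMSO baseline so AC50 marks activators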
In short: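 Turtle TRa-Gal4 chimera activity in transfected human HepG2 cells: reporter transcripts quantified by RT-PCR, 6-FAM labelling and capillary electrophoresis 24 h post-dosing; positive direction versus DMSO, medium containing 3 nM 6-alpha-fluorotestosterone and 1.5 nM norgestrel.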

[14] = ATG_M_61_XSP2: Attagene TRANS-FACTORIAL Multi-Species (XSP2) HepG2 Assay for M61 Transcription Factor (Internal Marker) (AID 2283835; active = hit-call score of the fitted dose curve at least 0.9, where 1 is the maximum; inactive = score below 0.9;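 note: reporter mRNA of an internal background marker read by RT-PCR and capillary electrophoresis; active means a rise in signal above the DMSO baseline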)
In short: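 Transient MRTU transfection of human HepG2; 24 h chemical dosing with 3 nM 6-alpha-fluorotestosterone + 1.5 nM norgestrel added for AR stimulation. RNA isolated, RT, PCR, FAM-labelled, HpaI cut, CE read. Positive direction vs DMSO.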

[15] = target: zebrafish Thyroid Hormone Receptor beta (TRb), thrb (gene 30607) (UniProt Q9PVE4); experiment: ATG_zfTRb_XSP2: Attagene TRANS-FACTORIAL Multi-Species (XSP1) HepG2 Assay for zebrafish Thyroid Hormone Receptor beta (TRb) (AID 2283836)
zebrafish Thyroid Hormone Receptor beta (TRb), thrb (gene 30607), sequence (Q9PVE4 whole entry, looked up, the tested form may be a part): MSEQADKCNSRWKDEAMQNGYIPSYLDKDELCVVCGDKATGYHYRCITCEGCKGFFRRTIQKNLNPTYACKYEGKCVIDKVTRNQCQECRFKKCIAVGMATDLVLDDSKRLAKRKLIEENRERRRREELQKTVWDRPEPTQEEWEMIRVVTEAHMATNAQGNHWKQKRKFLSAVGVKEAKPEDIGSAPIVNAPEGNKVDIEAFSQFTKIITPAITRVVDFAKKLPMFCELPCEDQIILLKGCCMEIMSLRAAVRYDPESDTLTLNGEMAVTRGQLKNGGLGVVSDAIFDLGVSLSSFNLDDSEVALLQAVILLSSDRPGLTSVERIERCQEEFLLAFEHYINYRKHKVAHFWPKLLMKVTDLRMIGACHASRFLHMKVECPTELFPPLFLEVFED
In short: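 Reporter transcripts measured by RT-PCR, 6-FAM labelling, HpaI digestion and capillary electrophoresis after 24 h chemical exposure. Human HepG2 cells carry an exogenous zebrafish TRb-GAL4 chimera; medium included 3 nM 6-alpha-fluorotestosterone plus 1.5 nM norgestrel.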

[16] = test system: turtle Androgen Receptor (AR), gene 101947425; experiment: ATG_trAR_XSP2: Attagene TRANS-FACTORIAL Multi-Species (XSP2) HepG2 Assay for turtle Androgen Receptor (AR) (AID 2283815);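 note: reporter mRNA from a Gal4 chimera of turtle AR measured by RT-PCR; potency for gain of reporter signal meaning activation above DMSO baseline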
In short: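 Reporter transcripts were quantified via RT-PCR and capillary electrophoresis and fitted upward against DMSO. Transiently transfected human HepG2 cells carrying NR-Gal4 chimeras were exposed 24 h, with 3 nM 6-alpha-fluorotestosterone plus 1.5 nM norgestrel added.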

[17] = test system: chicken Androgen Receptor (AR), gene 422165; experiment: ATG_chAR_XSP2: Attagene TRANS-FACTORIAL Multi-Species (XSP2) HepG2 Assay for chicken Androgen Receptor (AR) (AID 2283819);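 note: hits raise reporter mRNA above DMSO so potency is for activation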
In short: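 Readout is reporter mRNA induction via RT-PCR/capillary electrophoresis after 24 h chemical exposure, positive direction relative to DMSO. Transiently transfected HepG2 express chimeric chicken AR–GAL4; AR stimulated by 3 nM 6-alpha-fluorotestosterone and 1.5 nM norgestrel.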

[18] = test system: frog Androgen Receptor (AR), gene 399456; experiment: ATG_frAR_XSP2: Attagene TRANS-FACTORIAL Multi-Species (XSP2) HepG2 Assay for frog Androgen Receptor (AR) (AID 2283824);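 note: reporter mRNA from GAL4-UAS units driven by Xenopus AR-Gal4 chimera; actives raise reporter signal above DMSO so AC50 reflects agonist-like induction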
In short: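 Reporter transcript induction, read by RT-PCR with fluorescent capillary electrophoresis, in human liver HepG2 cells carrying an exogenous Xenopus AR-Gal4 fusion and GAL4-driven reporters; chemical exposure 24 hours, activity scored upward against DMSO controls.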

[19] = test system: zebrafish Androgen Receptor (AR), gene 100005148; experiment: ATG_zfAR_XSP2: Attagene TRANS-FACTORIAL Multi-Species (XSP2) HepG2 Assay for zebrafish Androgen Receptor (AR) (AID 2283825);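 note: hits raise reporter mRNA above DMSO so AC50 reflects agonist-type gain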
In short: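 After 24 h compound exposure in medium with 3 nM 6-alpha-fluorotestosterone plus 1.5 nM norgestrel, HepG2 cells carrying zebrafish AR–GAL4 reporter constructs were assessed for reporter mRNA gain by RT-PCR and capillary electrophoresis.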

[20] = target: Estrogen receptor (Homo sapiens) (UniProt P03372); experiment: ATG_hERa_XSP2: Attagene TRANS-FACTORIAL Multi-Species (XSP2) HepG2 Assay for human Estrogen Receptor (ERa) (AID 2283827)
Estrogen receptor (Homo sapiens), sequence (P03372 whole entry, looked up, the tested form may be a part): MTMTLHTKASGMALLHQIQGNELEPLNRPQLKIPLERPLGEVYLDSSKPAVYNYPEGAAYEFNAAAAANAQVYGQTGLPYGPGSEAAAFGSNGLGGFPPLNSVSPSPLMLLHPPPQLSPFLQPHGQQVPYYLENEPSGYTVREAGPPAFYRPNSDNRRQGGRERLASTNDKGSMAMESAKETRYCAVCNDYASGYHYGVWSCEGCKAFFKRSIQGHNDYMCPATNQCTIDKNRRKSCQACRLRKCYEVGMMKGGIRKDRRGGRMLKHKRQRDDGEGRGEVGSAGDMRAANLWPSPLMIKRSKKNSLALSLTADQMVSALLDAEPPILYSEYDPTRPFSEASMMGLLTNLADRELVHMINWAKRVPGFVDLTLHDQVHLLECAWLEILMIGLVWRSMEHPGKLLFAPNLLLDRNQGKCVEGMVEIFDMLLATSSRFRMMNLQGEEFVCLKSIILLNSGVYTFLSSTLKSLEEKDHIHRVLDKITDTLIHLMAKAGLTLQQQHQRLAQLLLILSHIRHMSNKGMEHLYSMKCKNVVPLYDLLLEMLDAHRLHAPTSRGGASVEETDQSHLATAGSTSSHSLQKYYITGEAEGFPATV
In short: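 Trans-activation of exogenous human ERa-Gal4 chimera read in HepG2 as reporter transcript after 24 h exposure; medium included 3 nM 6-alpha-fluorotestosterone and 1.5 nM norgestrel. Quantified by RT-PCR with capillary electrophoresis, positive-direction fitting against DMSO.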

Measured: AC50

CC12CC1(C)C(=O)N(c1cc(Cl)cc(Cl)c1)C2=O (stereo not drawn)
active: [4] 58.5 µM | [6] 29.8 µM | [8] 100 µM | [10] 8.41 µM and 6.41 µM
inactive: [1] | [2] | [3] | [4] | [5] | [6] | [7] | [8] | [9] | [11] | [12] | [13] | [14] | [15]

C[C@]12CC[C@H](O)CC1=CC[C@@H]1[C@@H]2CC[C@]2(C)C(=O)CC[C@@H]12
inactive: [2] | [7] | [9] | [11] | [12] | [13] | [14] | [15]
active: [1] 1.14 µM and 962 nM | [3] 13.9 µM and 7.49 µM | [4] 2.19 µM and 1.14 µM | [5] 2.39 µM and 1.46 µM | [6] 2.89 µM and 1.73 µM | [8] 3.43 µM and 2.23 µM | [10] 6.42 µM and 5.9 µM

O=C1C2(Cl)C3(Cl)C4(Cl)C(Cl)(Cl)C5(Cl)C3(Cl)C1(Cl)C5(Cl)C24Cl (stereo not drawn)
active: [4] 1.33 µM | [6] 4.05 µM
inactive: [3] | [7] | [8] | [9] | [11] | [12] | [13] | [14] | [15]

C[C@]12CCC(=O)C[C@@H]1CC[C@@H]1[C@@H]2CC[C@]2(C)[C@@H](O)CC[C@@H]12
inactive: [1] | [3] | [4] | [5] | [6] | [19] | [7] | [9] | [11] | [12] | [13] | [14] | [15]
active: [16] 0.0339 µM | [17] 0.198 µM | [18] 0.0457 µM

CC1(C)CCC(Cc2ccc(Cl)cc2)C1(O)Cn1cncn1 (stereo not drawn)
inactive: [2] | [3] | [5] | [7] | [20] | [11] | [12] | [13] | [14] | [15]
active: [4] 3.58 µM | [6] 27.5 µM | [8] 26 µM | [9] 70.1 µM | [10] 2.82 µM

Clc1ccc(C2(Cn3cncn3)CC(Br)CO2)c(Cl)c1 (stereo not drawn)
active: [4] 3.47 µM | [5] 37.4 µM | [6] 51.4 µM and 29.2 µM | [20] 4.43 µM and 6.56 µM | [8] 28.8 µM | [9] 62.7 µM | [10] 3.32 µM and 1.59 µM | [13] 26.9 µM
inactive: [1] | [2] | [3] | [4] | [5] | [7] | [8] | [9] | [11] | [12] | [13] | [14] | [15]

CC(=O)C=C(C)C
active: [5] 46.7 µM | [8] 183 µM
inactive: [3] | [4] | [5] | [17] | [6] | [19] | [7] | [20] | [9] | [10] | [11] | [12] | [13] | [14] | [15]
